Among the data in PubChem BioAssay (NCI) are growth values, retold here.

Some test systems named below: NCI-H23 lung; NCI-H226 lung; NCI-H322M lung; HOP-62 NSCLC; NCI-H460 lung; HOP-92 NSCLC; NCI-H522 lung; A549/ATCC NSCLC; 786-0 renal; COLO 205 colon; DU-145 prostate; K-562 leukemia; MALME-3M melanoma; MDA-MB-231 breast; RXF 393 renal; SF-268 CNS; SF-295 CNS; SF-539 CNS; UACC-257 melanoma; M14 melanoma.
Assay in all cases: NCI-60 one-dose screen, 48 h (100 = growth as untreated, 0 = no growth, -100 = all killed)
Settings in all cases: 10 µM unless noted

SMILES strings stand for the structures. The panel holds about 83,000 compounds, 20% with a hit somewhere; the sample as a whole holds those more often.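 Activity criterion: percent growth below 10, measured after cells in 96-well plates were exposed to a single compound concentration for 48 hours.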 A number with no mark means an inactive call. Active and inactive are the calls of the source.

Take `O=C(c1ccccc1)C1OC1c1ccc([N+](=O)[O-])cc1` (stereo not given): the growth in the experiment on NCI-H23 lung was 48.1%; in the experiment with NCI-H226 lung, 67.7%; with NCI-H322M lung it was 106%; in the experiment with HOP-62 NSCLC, 86.4%; with NCI-H460 lung, 84%; in the experiment with HOP-92 NSCLC it was 61.5%. Also, the growth in the experiment on NCI-H522 lung is 31.4%; with A549/ATCC NSCLC, 85.6%; in the experiment on 786-0 renal, 83.3%; in the experiment on COLO 205 colon, 112%; with DU-145 prostate, 67.9%; in the experiment on K-562 leukemia, 32.6%. Further, the growth is 83.6% with MALME-3M melanoma; 78.4% with MDA-MB-231 breast; 77.8% with RXF 393 renal; 79.2% in the experiment with SF-268 CNS; 97% in the experiment on SF-295 CNS; 96.5% in the experiment with SF-539 CNS. Besides, the figures for the growth in the experiment on UACC-257 melanoma and in the experiment on M14 melanoma were 68.1% and 48.2%, respectively.
As to `O=C1NC(=C(Cl)Cl)/C(=N/S(=O)(=O)N2CCC(C3(C(F)(F)F)N=N3)CC2)N1`, the growth with NCI-H23 lung is 45.3%; in the experiment with NCI-H226 lung it was 106%; with NCI-H322M lung, 95.8%; with HOP-62 NSCLC it was 104%; in the experiment with NCI-H460 lung, 100%; in the experiment with HOP-92 NSCLC, 87%. Moreover, the growth is -58% (active) in the experiment with NCI-H522 lung; 106% in the experiment with A549/ATCC NSCLC; 103% in the experiment with 786-0 renal; 26% with COLO 205 colon; 102% with DU-145 prostate; 8.72% (active) in the experiment on K-562 leukemia. Besides, the growth is 100% with MALME-3M melanoma; 71.2% with MDA-MB-231 breast; 79.5% in the experiment on RXF 393 renal; 86% in the experiment with SF-268 CNS; 101% with SF-295 CNS; 98.2% in the experiment with SF-539 CNS. Further, the results for the growth with UACC-257 melanoma and with M14 melanoma were 97.2% and 98.9%, respectively.
As to `COc1cc(C(=O)/C=C/c2ccc3nc(-c4cc(F)cc(F)c4)sc3c2)cc(OC)c1OC`, the growth in the experiment with NCI-H23 lung is 99.3%; in the experiment with NCI-H226 lung it was 120%; in the experiment with NCI-H322M lung it was 93%; in the experiment with HOP-62 NSCLC it was 92.3%; in the experiment with NCI-H460 lung, 110%; in the experiment with HOP-92 NSCLC, 83.4%. Moreover, the growth was 97.4% with NCI-H522 lung; 94.2% with A549/ATCC NSCLC; 93.4% with 786-0 renal; 115% in the experiment with COLO 205 colon; 112% in the experiment with DU-145 prostate; 100% in the experiment on K-562 leukemia. Moreover, the growth is 86.6% with MALME-3M melanoma; 84.2% with MDA-MB-231 breast; 110% in the experiment with RXF 393 renal; 97.3% in the experiment with SF-268 CNS; 94.2% in the experiment on SF-295 CNS; 92.4% in the experiment on SF-539 CNS. The growth is 103% in the experiment on UACC-257 melanoma and 97.1% with M14 melanoma.
As for `O=C(Nc1ccc(NCCN2CCOCC2)nc1)c1ccc([N+](=O)[O-])cc1`, the growth in the experiment on NCI-H23 lung is 100%; in the experiment on NCI-H226 lung, 109%; in the experiment on NCI-H322M lung, 107%; in the experiment on HOP-62 NSCLC it was 103%; in the experiment on NCI-H460 lung it was 110%; with HOP-92 NSCLC, 103%. The growth in the experiment with NCI-H522 lung is 95.2%; in the experiment on A549/ATCC NSCLC it was 98.3%; with 786-0 renal, 104%; in the experiment on COLO 205 colon, 110%; in the experiment with DU-145 prostate, 106%; in the experiment on K-562 leukemia, 103%. Moreover, the growth is 105% in the experiment with MALME-3M melanoma; 103% with MDA-MB-231 breast; 124% in the experiment with RXF 393 renal; 103% in the experiment with SF-268 CNS; 91.3% with SF-295 CNS; 95.6% in the experiment with SF-539 CNS. In addition, the values for the growth in the experiment with UACC-257 melanoma and with M14 melanoma were 93.1% and 105%, respectively.
Turning to `COc1ccc(OC)c(/C=C2\Oc3cc(OCCCN4CCCC4)ccc3C2=O)c1`, the growth in the experiment on NCI-H23 lung was 80.6%; in the experiment with NCI-H226 lung, 88.7%; with NCI-H322M lung, 88.9%; in the experiment on HOP-62 NSCLC, 95.6%; in the experiment on NCI-H460 lung, 61.3%; in the experiment with HOP-92 NSCLC, 77.6%. In addition, the growth is 89.6% in the experiment with NCI-H522 lung; 81.2% with A549/ATCC NSCLC; 84.2% in the experiment with 786-0 renal; 85.6% with COLO 205 colon; 79.6% with DU-145 prostate; -5.23% (active) in the experiment on K-562 leukemia. In addition, the growth with MALME-3M melanoma was 104%; in the experiment with MDA-MB-231 breast it was 68.8%; in the experiment on RXF 393 renal, 73.4%; with SF-268 CNS, 79.8%; in the experiment on SF-295 CNS it was 97.4%; in the experiment on SF-539 CNS, 46%. Also, the growth in the experiment on UACC-257 melanoma is 40.5%; in the experiment with M14 melanoma it was -2.52% (active).
`C=C1CCC2C3(C)COC(C)(C)OC3CCC2(C)C1C/C=C1/C(=O)OCC1Oc1ccccc1OC` (stereo not given): the growth is 92.2% in the experiment on NCI-H23 lung; 79.7% with NCI-H226 lung; 96.6% with NCI-H322M lung; 105% in the experiment with HOP-62 NSCLC; 102% in the experiment on NCI-H460 lung; 116% in the experiment with HOP-92 NSCLC. For the same molecule, the growth in the experiment on NCI-H522 lung is 17.5%; in the experiment on A549/ATCC NSCLC, 97.7%; in the experiment with 786-0 renal it was 99.9%; in the experiment on COLO 205 colon it was 102%; with DU-145 prostate, 78.9%; in the experiment on K-562 leukemia, 21.7%. The growth in the experiment with MALME-3M melanoma was 112%; with MDA-MB-231 breast, 103%; in the experiment on RXF 393 renal, 93.3%; in the experiment with SF-268 CNS, 99.7%; with SF-295 CNS, 101%; in the experiment on SF-539 CNS, 83%. In addition, the growth in the experiment with UACC-257 melanoma was 85.3%; in the experiment with M14 melanoma, 72.3%.
As for `COc1ccc2c(c1)[nH]c(=O)c1c3cccc(F)c3cn21`, the growth was 46.8% in the experiment on NCI-H23 lung; 45.3% with NCI-H226 lung; 52.4% in the experiment with NCI-H322M lung; 53.1% with HOP-62 NSCLC; 7.94% (active) with NCI-H460 lung; 69.4% with HOP-92 NSCLC. For the same molecule, the growth was -4.04% (active) in the experiment on NCI-H522 lung; 12.1% with A549/ATCC NSCLC; 44.3% with 786-0 renal; -20.8% (active) with COLO 205 colon; 9.01% (active) in the experiment with DU-145 prostate; 36.4% in the experiment with K-562 leukemia. Further, the growth in the experiment with MALME-3M melanoma is 50.9%; with MDA-MB-231 breast, 27.7%; with RXF 393 renal, -26.9% (active); in the experiment on SF-268 CNS it was 18%; with SF-295 CNS, -32.1% (active); in the experiment on SF-539 CNS, 22.8%. The results for the growth in the experiment on UACC-257 melanoma and with M14 melanoma were 44.8% and 40.4%, respectively.
As to `C=C1CCC2C3(C)COC(c4c(OC)cccc4OC)OC3CCC2(C)C1C/C=C1/C(=O)OCC1O` (stereo not given), the growth is 80% in the experiment with NCI-H23 lung; 80.2% with NCI-H226 lung; 70.3% in the experiment with NCI-H322M lung; 104% with HOP-62 NSCLC; 89% in the experiment with NCI-H460 lung; 46.7% in the experiment with HOP-92 NSCLC. In addition, the growth with NCI-H522 lung was 24.6%; in the experiment with A549/ATCC NSCLC it was 47.9%; with 786-0 renal, 90.3%; with COLO 205 colon, -15.2% (active); in the experiment with DU-145 prostate, 21%; in the experiment on K-562 leukemia, 37.9%. Moreover, the growth is 109% in the experiment on MALME-3M melanoma; 86.7% in the experiment with MDA-MB-231 breast; -28.7% (active) with RXF 393 renal; 67% in the experiment on SF-268 CNS; 85.1% in the experiment with SF-295 CNS; 66.7% in the experiment on SF-539 CNS. For the same molecule, the results for the growth in the experiment on UACC-257 melanoma and in the experiment on M14 melanoma were 59.6% and 39.9%, respectively.
